# Assay results from PubChem BioAssay.
# Unmarked numbers belong to inactive results. For some of these results: Results with a measured potency or affinity are listed apart. Activity calls are given as the source filed them. Unless noted, no rule for the calls is given here.
# Key:
# [1] = antimalarial activity against Dd2 strain (AID 2302;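 active = growth inhibition above 50% at the single 2 µM test dose, taken to imply half-maximal potency below 2 µM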;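 also: 0% = DMSO untreated growth and 100% = chloroquine plus artemisinin killed control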); settings: P. falciparum Dd2 in RBCs, LDH growth readout, 72 h; at 2 µM; stronger effect = higher value
# [2] = HepG2 cytotoxicity, primary screen, cytotoxicity control for P. falciparum antimalarial project, cell-based, ATP luminescence (AID 2303;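 active = inhibition above 50%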;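 also: 0% = DMSO wells and 100% = digitonin-killed cells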); settings: HepG2 viability, 24-48 h, at 10 µM, stronger effect = higher value
# [3] = target: L-lactate dehydrogenase (Plasmodium falciparum (isolate CDC / Honduras)) (UniProt Q27743); assay: PfLDH activity inhibition – cell lysate, 3D7 strain, counter-screen for P. falciparum growth inhibition project (AID 2304);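 also: 0% = vehicle and 100% = reference inhibitor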; settings: P. falciparum 3D7 crude extract, LDH APAD/NBT absorbance; at 2 µM; stronger effect = higher value
# L-lactate dehydrogenase (Plasmodium falciparum (isolate CDC / Honduras)), sequence (Q27743 whole entry, looked up): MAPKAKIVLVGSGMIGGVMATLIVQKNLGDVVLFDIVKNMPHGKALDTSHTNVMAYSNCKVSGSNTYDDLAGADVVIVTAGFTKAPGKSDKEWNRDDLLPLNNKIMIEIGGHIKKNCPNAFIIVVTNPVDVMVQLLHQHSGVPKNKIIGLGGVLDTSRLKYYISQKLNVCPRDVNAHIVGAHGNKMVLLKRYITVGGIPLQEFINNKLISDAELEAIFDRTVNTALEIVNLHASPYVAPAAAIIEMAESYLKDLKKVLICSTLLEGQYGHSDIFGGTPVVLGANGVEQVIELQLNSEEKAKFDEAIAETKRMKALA
# [4] = inhibition of 3D7 malaria parasite growth – strain 3D7 (AID 2306);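 also: 0% = DMSO wells and 100% = chloroquine plus artemisinin control wells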; settings: P. falciparum 3D7 erythrocytic growth, LDH absorbance, 72 h; at 2 µM; stronger effect = higher value
# [5] = target: Calcium-dependent protein kinase 1 (Plasmodium falciparum (isolate 3D7)) (UniProt P62344); assay: PfCDPK1 kinase inhibitors, biochemical, TCAMS library (AID 1159585; cut-off not given, nearly all actives have IC50 up to about 0.98 µM;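 also: inhibitors leave more ATP so luminescence rises with inhibition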); settings: recombinant PfCDPK1, Kinase-Glo ATP depletion luminescence
# Calcium-dependent protein kinase 1 (Plasmodium falciparum (isolate 3D7)), sequence (P62344 whole entry, looked up): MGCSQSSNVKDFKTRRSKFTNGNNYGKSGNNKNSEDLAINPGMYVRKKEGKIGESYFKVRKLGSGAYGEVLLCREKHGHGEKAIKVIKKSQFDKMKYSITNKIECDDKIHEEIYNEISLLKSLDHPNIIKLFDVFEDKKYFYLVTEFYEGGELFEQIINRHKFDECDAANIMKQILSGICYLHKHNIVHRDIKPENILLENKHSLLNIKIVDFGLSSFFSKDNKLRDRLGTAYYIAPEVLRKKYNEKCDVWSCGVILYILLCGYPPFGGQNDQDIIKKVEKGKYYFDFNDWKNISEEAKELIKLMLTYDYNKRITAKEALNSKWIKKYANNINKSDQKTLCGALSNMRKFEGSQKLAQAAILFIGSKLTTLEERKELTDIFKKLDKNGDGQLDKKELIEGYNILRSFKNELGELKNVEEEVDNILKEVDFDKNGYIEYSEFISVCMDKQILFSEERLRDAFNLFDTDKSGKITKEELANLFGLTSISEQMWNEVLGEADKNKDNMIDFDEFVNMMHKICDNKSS
# [6] = target: Plasmodium falciparum protein kinase 6 (PK6, PF3D7_1337100) (UniProt Q8IDW1); assay: PfPK6 kinase inhibitors, biochemical, TCAMS library (AID 1159586); settings: recombinant PfPK6, Kinase-Glo ATP depletion luminescence
# Plasmodium falciparum protein kinase 6 (PK6, PF3D7_1337100), sequence (Q8IDW1 1-305): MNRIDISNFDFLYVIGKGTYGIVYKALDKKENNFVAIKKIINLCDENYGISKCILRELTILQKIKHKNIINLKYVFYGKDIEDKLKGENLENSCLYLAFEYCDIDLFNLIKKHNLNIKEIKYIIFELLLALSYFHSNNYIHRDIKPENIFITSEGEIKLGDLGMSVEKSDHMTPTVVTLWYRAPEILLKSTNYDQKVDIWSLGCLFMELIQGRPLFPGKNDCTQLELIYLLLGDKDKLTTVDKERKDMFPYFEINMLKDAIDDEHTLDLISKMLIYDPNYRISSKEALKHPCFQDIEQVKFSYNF
# [7] = target: Protein kinase 7 (PK7), Plasmodium falciparum 3D7 (PF3D7_0213400) (UniProt Q7YTF7); assay: inhibition of Plasmodium PK7 catalytic activity – biochemical, TCAMS antimalarial set, Kinase-Glo luminescence (AID 1159587); settings: recombinant PfPK7, Kinase-Glo ATP depletion luminescence
# Protein kinase 7 (PK7), Plasmodium falciparum 3D7 (PF3D7_0213400), sequence (Q7YTF7 1-343): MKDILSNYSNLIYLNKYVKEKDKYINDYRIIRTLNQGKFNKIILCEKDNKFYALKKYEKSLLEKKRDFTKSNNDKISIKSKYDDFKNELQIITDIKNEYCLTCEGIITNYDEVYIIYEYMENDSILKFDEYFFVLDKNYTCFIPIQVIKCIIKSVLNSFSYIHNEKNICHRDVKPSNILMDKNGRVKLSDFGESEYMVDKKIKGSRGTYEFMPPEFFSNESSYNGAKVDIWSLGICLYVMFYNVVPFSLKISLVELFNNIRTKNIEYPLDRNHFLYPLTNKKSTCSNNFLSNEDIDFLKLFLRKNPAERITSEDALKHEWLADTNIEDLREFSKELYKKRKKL
# [8] = target: Calcium-dependent protein kinase 4 (Plasmodium falciparum (isolate 3D7)) (UniProt Q8IBS5); assay: PfCDPK4 kinase inhibitors, biochemical, TCAMS library (AID 1159588; cut-off not given, nearly all actives have IC50 up to about 0.91 µM); settings: recombinant PfCDPK4, Kinase-Glo ATP depletion luminescence
# Calcium-dependent protein kinase 4 (Plasmodium falciparum (isolate 3D7)), sequence (Q8IBS5 whole entry, looked up): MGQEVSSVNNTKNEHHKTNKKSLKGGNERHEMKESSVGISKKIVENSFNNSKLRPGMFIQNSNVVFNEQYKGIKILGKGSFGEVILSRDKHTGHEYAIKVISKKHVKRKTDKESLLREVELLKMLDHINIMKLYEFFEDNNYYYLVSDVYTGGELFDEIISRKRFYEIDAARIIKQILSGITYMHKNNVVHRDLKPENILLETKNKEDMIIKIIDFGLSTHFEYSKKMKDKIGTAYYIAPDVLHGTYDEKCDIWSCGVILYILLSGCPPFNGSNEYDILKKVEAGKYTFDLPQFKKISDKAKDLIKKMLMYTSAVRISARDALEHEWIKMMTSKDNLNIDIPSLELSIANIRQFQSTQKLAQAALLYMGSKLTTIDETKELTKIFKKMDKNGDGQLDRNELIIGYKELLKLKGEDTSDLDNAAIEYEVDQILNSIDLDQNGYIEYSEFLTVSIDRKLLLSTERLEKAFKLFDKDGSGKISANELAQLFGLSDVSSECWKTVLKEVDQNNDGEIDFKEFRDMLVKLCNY
Structure (SMILES),growth inhibition [1],inhibition [2],inhibition [3] [%],growth inhibition [4],outcome [5],outcome [6],outcome [7],outcome [8]
O=C(Nc1ccc(-c2ccccc2)s1)N[C@H]1CCN(Cc2ccc(OCCCN3CCCCC3)cc2)C1,40%,5%,-6,102% (active),inactive,inactive,inactive,inactive
CC(C)NCc1ccc(-c2ccc(-c3nc4ccc(F)cc4[nH]3)cc2)cc1,100% (active),14%,-5,101% (active),inactive,inactive,inactive,inactive
COc1ccc(C=Cc2cc(N)c3ccccc3n2)cc1,16%,38%,5,93% (active),inactive,inactive,inactive,inactive
O=c1[nH]c(=O)n2c(nc3ccccc32)[nH]1,-1%,21%,6,95% (active),inactive,inactive,inactive,inactive
COCCNCc1cccc(-c2cccc(CNC3CCN(Cc4ccccc4)CC3)c2)c1,99% (active),28%,-4,101% (active),inactive,inactive,inactive,inactive
O=C(Nc1ccc2c(c1)CCC2)N[C@H]1CCN(Cc2ccc(OCCCN3CCCCC3)cc2)C1,-2%,9%,-2,96% (active),inactive,inactive,inactive,inactive
Cc1cc(Nc2cccc(Cl)c2)nc2ccc(NC(=O)c3ccc(=O)[nH]c3)cc12,23%,12%,4,100% (active),inactive,inactive,inactive,inactive
COc1cccc2cc(C(=O)N[C@@H](CC(C)C)C(=O)N[C@H](/C=N/N3CCOC3=O)Cc3ccccc3)oc12,70% (active),6%,-1,96% (active),inactive,inactive,inactive,inactive
C(=NNc1nc2ccccc2[nH]1)c1ccccc1OCc1ccccc1,90% (active),15%,6,100% (active),inactive,inactive,inactive,inactive
COc1cc(OC)nc(-c2cccc(NC(=O)c3ccc4c(=O)n(CCN5CCCCC5)cnc4c3)c2)n1,86% (active),11%,-1,100% (active),inactive,inactive,inactive,inactive
Cn1cncc1-c1ccc2ncnc(Nc3ccc4c(cnn4Cc4ccccc4)c3)c2c1,99% (active),1%,-3,100% (active),inactive,inactive,inactive,inactive
COc1ccc(CN(C)C(=O)CCNS(=O)(=O)c2ccc3c(c2)OCCCO3)cc1F,94% (active),9%,0,96% (active),inactive,inactive,inactive,inactive
O=C(/C=C/c1ccc(Cl)c(Cl)c1)NCCCCCN1CCC(NC(=O)Nc2ccc(Cl)c(Cl)c2)CC1,1%,23%,0,102% (active),inactive,inactive,inactive,inactive
CCc1nc(N)nc(N)c1-c1ccccc1,1%,53% (active),-2,92% (active),inactive,inactive,inactive,inactive
CN1CCN(c2ccnc3ccc(NC(=O)Nc4ccc5ccccc5c4)cc23)CC1,99% (active),2%,-1,101% (active),inactive,inactive,inactive,inactive
CC(C)[C@H]1CC[C@H](C)C[C@@H]1OC(=O)N[C@@H](Cc1ccc(O)cc1)C(=O)NC1CCN(Cc2ccc(OCCCN(C)C)cc2)C1 (stereo not given in full),64% (active),27%,4,99% (active),inactive,inactive,inactive,inactive
CS(=O)(=O)c1ccc(CCNCc2ccc(-c3ccc(CNC4CCN(Cc5ccccc5)CC4)cc3)nc2)cc1,100% (active),32%,3,101% (active),inactive,inactive,inactive,inactive
N#Cc1ccc2nc(-c3cc(-c4cccc(F)c4)cnc3N)[nH]c2c1,93% (active),46%,5,100% (active),inactive,inactive,inactive,inactive
Cc1ccc(CNC(=O)[C@H](CCCN)Nc2nc(NCC3CCCCC3)ncc2C)cc1,5%,1%,3,92% (active),inactive,inactive,inactive,inactive
COc1cc2c(cc1OC)CC(NCc1ccc(-c3ccc4nc[nH]c4c3)cc1)C2,92% (active),40%,0,97% (active),inactive,inactive,inactive,inactive
